# Out of some 330,000 compounds screened, about 1,900 (0.58%) were called active. Inconclusive results (about 4%) are left out. Only a sample is shown. Potency and affinity values are given separately. Unmarked numbers belong to inactive results. Rule as the data show it: inconclusive = inhibition above about 70% without an active follow-up result; inactive = below that.
# Test: M. tuberculosis growth inhibition, HTS (AID 449762);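 also: bacterial growth assessed after seven days of incubation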
# Conditions: M. tuberculosis H37Rv growth inhibition, 7H9 media; at 25 µM; active compounds read high
row,SMILES,inhibition [%]
1,CCNc1nc2c(c(=O)[nH]c(=O)n2C)n1CC(C)C,-9.92
2,CC(C)Cn1c(NCCN(C)C)nc2c1c(=O)[nH]c(=O)n2C,-4.76
3,Cc1c(Cl)cccc1NC(=O)CSc1nnnn1C,1.96
4,COc1ccc(C(CCNCc2ccc(N(C)C)cc2)C(C)C)cc1 (stereo not drawn),10.7
5,CC(C)Oc1ccc(C(CCNCc2ccc(O)cc2)c2ccccc2)cc1 (stereo not drawn),62.7
6,CSc1ccc(CCNC(=O)c2cc(C)nn2-c2ccccc2)cc1,3.36
7,COc1ccc(NC(=O)CCNC(=O)c2ccccc2)cc1S(N)(=O)=O,-4.86
8,COC(=O)c1ccc(COC(=O)c2cc3ccccc3oc2=O)cc1,15.8
9,CCOC(=O)c1cc2ccc(OC)cc2oc1=O,14
10,CCOC(=O)c1cc2c(ccc3ccccc32)oc1=O,52.8
11,CC(=O)c1ccc(COC(=O)c2cc3ccccc3oc2=O)cc1,13.6
12,O=C(/C=C/c1ccccc1)N1c2ccccc2Sc2ccc(C(F)(F)F)cc21,25.3
13,COc1cccc(-n2c(CN3CCN(c4ccccn4)CC3)nc3ccc([N+](=O)[O-])cc3c2=O)c1,-0.01
14,COc1ccc(NC(=O)CSc2nc3c(c(=O)n2-c2ccc(C)cc2)SCC3)c(OC)c1,-1.52
15,Cc1ccccc1C(=O)NCCCNC(=O)c1cnccn1,4.01
16,COc1ccc(CCNC(=O)CNS(=O)(=O)c2cccs2)cc1OC,-11.3
17,CCOc1ccc(S(=O)(=O)NC(Cc2cnc[nH]2)C(=O)O)cc1 (stereo not drawn),-6.37
18,CC(=O)Nc1cccc(OCC(=O)Nc2ccc(F)cc2)c1,-11.2
19,C=CC(=O)Nc1cccc(Oc2ncnc3[nH]cc(-c4cnc5ccccc5c4)c23)c1,1.76
20,Cc1ccc(NC(=O)COC(=O)Cn2cnc3ccccc32)c(C)c1,5.43
21,O=[N+]([O-])/C=C/c1cn(Cc2ccc(Cl)cc2)c2ccccc12,3.28
22,Cc1cccc(Cn2cc(/C=C/[N+](=O)[O-])c3ccccc32)c1,-0.16
23,COc1cc(CN(CC2CCCO2)C(=O)c2cccs2)cc(OC)c1OC (stereo not drawn),1.89
24,NC(=O)C1CC(=O)N(c2ccc(OCc3ccccc3Cl)cc2)C1 (stereo not drawn),7.94

row,SMILES,inhibition [%]
1,CCOc1ccc(N2CC(C(=O)Nc3ccccn3)CC2=O)cc1 (stereo not drawn),12.2
2,CC(C)Oc1ccc(N2CC(C(=O)Nc3ccccn3)CC2=O)cc1 (stereo not drawn),10.3
3,O=C(O)C1CC(=O)N(c2ccc(OCc3ccccc3Cl)cc2)C1 (stereo not drawn),35.8
4,O=C(OCc1ccccc1Cl)C1CC(=O)N(Cc2ccco2)C1 (stereo not drawn),5.47
5,COc1ccc(COC(=O)C2CC(=O)N(Cc3ccc(C)cc3)C2)cc1 (stereo not drawn),16.4
6,O=C(COC(=O)c1ccc(Cl)nc1)NNC(=O)c1ccc(Cl)cc1,5.61
7,O=C(NCCC1=CCCCC1)c1cc(S(=O)(=O)N2CCOCC2)c(Cl)cc1Cl,2.93
8,CCc1ccccc1N(CC(=O)NCC1CCCO1)C(=O)CCC(=O)Nc1cc(C)on1 (stereo not drawn),-3.22
9,COc1ccc(OC)c(S(=O)(=O)N2CCC(C(=O)Nc3cc(C)ccc3C)CC2)c1,-10.6
10,Cc1ccccc1C1C(C#N)=C2N=C(N)c3ccccc3N2C2=C1C(=O)CCC2 (stereo not drawn),6.31
11,CCOC(=O)/C(=N\Nc1ccccc1)c1csc(Nc2ccc(C)cc2)n1,7.86
12,CCOC(=O)/C(=N\Nc1ccc(C(C)=O)cc1)c1csc(Nc2ccccc2)n1,-1.99
13,Cc1ccc(NC(=O)CN(C)C(=O)c2ccc3[nH]c4c(c3c2)CC(C)CC4)cc1 (stereo not drawn),-5.07
14,O=C(c1ccccc1)c1ccc(COC(=O)c2cnccn2)cc1,18
15,O=C(OCc1ccc(Cl)cc1)c1cnccn1,31.1
16,COC(=O)CN(c1cccc(OC)c1)S(C)(=O)=O,1.45
17,CN(C)C(CNc1ncnc2sccc12)c1cccs1 (stereo not drawn),-3.95
18,CCOC(=O)c1sc2ncnc(NCc3ccco3)c2c1C,0.46
19,NC(=O)c1ccsc1NC(=O)COC(=O)Cc1c[nH]c2ccccc12,2.86
20,COc1ccc(/C=C2/SC(=O)N(CCNC(=O)CC(NC(C)=O)c3ccccc3)C2=O)cc1 (stereo not drawn),-1.58
21,Cc1ccc(CC(=O)Nc2ccc(Cl)cn2)cc1,3.62
22,Cc1ccc(NC(=O)Cc2ccc(Cl)cc2)nc1,11.2
23,O=C(c1ccc(Cl)cc1)N1N=CCC1(O)c1ccc(Cl)cc1 (stereo not drawn),2.13
24,C[C@H](NC(=O)c1[nH]cnc1C(=O)Nc1ccon1)c1ccccc1,-0.305

row,SMILES,inhibition [%]
1,O=C(OCC(=O)N1CCN(C(=O)c2ccco2)CC1)c1cc(-c2ccco2)nc2ccccc12,6.06
2,O=C(OCC(=O)N1CCN(C(=O)c2ccco2)CC1)c1cc(-c2ccc(Cl)c(Cl)c2Cl)nc2ccccc12,4.98
3,COc1ccc(CN(C)C(=O)C(Cc2ccccc2)NC(=O)c2ccccc2)c(OC)c1 (stereo not drawn),0.87
4,COc1cc(CN2CCC(n3nccc3NC(=O)CCCc3ccccc3)CC2)ccc1F,-1.97
5,CCC(C)(C)C1CCC(=NNC(=S)Nc2ccccc2)CC1 (stereo not drawn),6.86
6,CC1CCC/C(=N\NC(=O)Nc2ccccc2)C1 (stereo not drawn),-3.97
7,CCN(CC(=O)NCc1ccc(Cl)cc1)C(=O)c1ccc(S(=O)(=O)N(C)C)cc1,-8.9
8,Cc1ccc(N=C2C(=S)N(c3ccc(C)cc3)C(=N)N2/N=C/c2ccc(Cl)cc2)cc1,-4.74
9,N=C1N(/N=C/c2ccccc2)C(=Nc2ccccc2)C(=S)N1c1ccccc1,-15.3
10,CNC(=O)CSCc1cnn(-c2ccccc2)c1-n1cccc1,-0.17
11,Nc1ccc(S(=O)(=O)N2CCCC2C(=O)O)cc1 (stereo not drawn),-7.07
12,Nc1nonc1C(=O)NCCNCc1cc(Br)ccc1OCc1ccccc1F,14.5
13,Nc1nonc1C(=O)NCCNCc1ccccc1OCc1ccccc1F,2.36
14,COc1ccc(N(CC(=O)NC2CC3CCC2C3)S(=O)(=O)c2ccc(C)c([N+](=O)[O-])c2)cc1 (stereo not drawn),2.1
15,COc1cc(NC(=O)COc2ccc(-n3ccnc3)cc2)cc(OC)c1,38.6
16,O=C(COc1ccc(-n2ccnc2)cc1)Nc1cccc(Cl)c1,-3.44
17,Cc1ccc(C(=O)N2CCN(c3ccc([N+](=O)[O-])c(NCc4cccnc4)c3)CC2)cc1,0.99
18,CC(C)(C)C(=O)/C=c1\[nH]c(=O)/c(=C\c2ccccc2F)s1,48.4
19,COc1cc(/C=c2\s/c(=C\C(=O)C(C)(C)C)[nH]c2=O)cc(OC)c1OC,69
20,O=C(Nc1c(C(=O)NCc2ccco2)cnn1-c1ccccc1)c1ccc(F)cc1,3.13
21,COc1ccc(C(=O)Nc2nnc(S(=O)(=O)Cc3ccccc3)s2)cc1,8.58
22,O=C(N/N=C/c1ccccc1)C(=O)N/N=C/c1ccccc1,2.46
23,O=C(CC1CCCC1)N1CCN(S(=O)(=O)c2ccc(F)cc2)CC1,-4.71
24,COC(=O)c1ccccc1NC(=O)COC(=O)CSc1nnc(N)s1,0.97

row,SMILES,inhibition [%]
1,CC(C)(C)OC(=O)NCCCCCNC(=O)c1[nH]cnc1C(=O)Nc1ccon1,-5.82
2,COc1ccc(NC(=O)NCc2cccnc2)cc1OC,-5.2
3,COC(=O)Cn1nc(-c2ccccc2)c2ccccc21,31.4
4,COC(=O)Cn1nc(-c2ccccc2)c2ccccc2c1=O,65.5
5,Cc1ccccc1C(=O)N1CCC(C(=O)N(CC(C)C)c2c(N)n(CC(C)C)c(=O)[nH]c2=O)CC1,-6.17
6,COC(=O)[C@H](CCSC)NC(=O)NCc1cccs1,-7.69
7,Cc1cccc(NC(=O)C2CCN(c3nccc(C)n3)CC2)c1,3.71
8,Cc1cc(C)nc(N2CCC(C(=O)Nc3cccc(C(F)(F)F)c3)CC2)n1,-14.2
9,CCOC(=O)c1cn(CC)c2cc(Cl)c([N+](=O)[O-])cc2c1=O,9.8
10,CCCN1CCN(C2CCCCC2NS(=O)(=O)c2ccccc2)CC1 (stereo not drawn),-5.87
11,OC(COC(c1ccc(F)cc1)c1ccc(F)cc1)CN1CCc2ccccc2C1 (stereo not drawn),28.2
12,OC(COC(c1ccccc1)c1ccccc1)CN1CCc2ccccc2C1 (stereo not drawn),4.67
13,CCOc1ccc(Oc2nc(NCC(C)C)nc(N(C)C)n2)nn1,-2.04
14,COC(=O)Cn1c(=O)oc2ccc(C)cc21,-1.52
15,COc1cc(NC(=O)CCc2c(C)nc3nc(C)nn3c2C)cc(OC)c1,2.33
16,COC(=O)c1sccc1NC(=O)CSc1cccc(Cl)c1Cl,11
17,COC(=O)c1ncccc1SC,-6.32
18,COc1ccc(-c2noc(C3CCCN(S(=O)(=O)c4ccc(C)c(Cl)c4)C3)n2)cc1OC (stereo not drawn),-3.19
19,CCCC(C)NC(=O)COc1ccc(S(=O)(=O)c2ccc(OCC(=O)NC(C)CCC)cc2)cc1 (stereo not drawn),-8.03
20,O=C(Nc1cccnc1)C1CCN(S(=O)(=O)c2ccc(Cl)cc2)CC1,0.94
21,CSCCC(NC(=O)CCC(=O)OC1CC[C@H]2[C@@H]3CC[C@H]4CC(=O)CC[C@]4(C)[C@H]3CC[C@]12C)C(=O)O (stereo partly drawn),2.77

# Source: PubChem BioAssay AID449762 (Southern Research Specialized Biocontainment Screening …, 2010)
